Results on 38 molecules are retold here after PMC12431657, “Discovery and mechanistic insights of dibenzoylmethane as a broad spectrum inhibitor of coronavirus” (PLOS Pathogens, 2025).

This experiment concerns HCoV-229E. Details: species or system Huh-7; HTS, protection from HCoV-229E induced cell death, luminescent cell viability (CellCounting-Lite 2.0), inhibition rate. To be noted: 24 h post infection, 1 h compound pre-incubation, 10 µM, inhibitor.

Like-named read-outs stand apart in the source and are kept apart here. Hit rate of the full screen: of about 3,300 compounds, about 95 (3%) showed an effect of 50% or more. This is one part of a sample in which strong results are shown more often than they occur.

Consider `COc1cc(-c2[o+]c3cc(O)cc(O)c3cc2O)cc(O)c1O` [Petunidin (chloride)], for which the “229E Inhibition rate” value is listed as 13.2%.

In the case of `COc1cc(-c2coc3cc4c(c(OC)c3c2=O)OCO4)cc(OC)c1OC` [Irisflorentin], the “229E Inhibition rate” value worked out at 11.3%.

With `COC(=O)Cc1c[nH]c2ccccc12` [Methyl 2-(1H-indol-3-yl)acetate], the “229E Inhibition rate” value worked out at 38.3%.

In the case of `O=C(/C=C/c1ccc(O)c(O)c1)OC[C@@H](O)CO[C@@H]1O[C@H](CO)[C@@H](O)[C@H](O)[C@H]1O` [Regaloside C], the “229E Inhibition rate” value was 52.3%.

Turning to `COc1ccc(C(=O)O)cc1O` [Isovanillic acid], the “229E Inhibition rate” value was found to be 0%.

Consider `O=C(/C=C/c1ccc(O)c(O)c1)c1ccc(O[C@@H]2O[C@H](CO)[C@@H](O)[C@H](O)[C@H]2O)c(O)c1O` [Marein], for which the “229E Inhibition rate” value stood at 17.9%.

Regarding `C[C@@H]1CC[C@]2(C(=O)O[C@@H]3O[C@H](CO)[C@@H](O)[C@H](O)[C@H]3O)CC[C@]3(C)C(=CC[C@@H]4[C@@]5(C)C[C@@H](O)[C@H](O)[C@@](C)(CO)[C@@H]5CC[C@]43C)[C@@H]2[C@]1(C)O` [Niga-ichigoside F1], the “229E Inhibition rate” value came to 20.4%.

For `O=C(O)c1ccc(O)c(O)c1O` [2,3,4-Trihydroxybenzoic acid], the “229E Inhibition rate” value came to 18%.

With `CC(=O)O[C@H]1[C@H]2[C@H]([C@@H]3[C@H]4OC(=O)[C@@](C)(O)[C@@]5(C)C(=O)C[C@@H](C)[C@@H]([C@@H]45)[C@@]3(C)[C@H]1OC(C)=O)[C@@H](OC(C)=O)C(=O)[C@H]1C[C@@H]3O[C@@H]3[C@H](OC(C)=O)[C@]21C` [Taccalonolide C], the “229E Inhibition rate” value amounted to 10.3%.

`C[C@@H]1O[C@@H](O[C@H]2[C@H](Oc3cc(O)c4c(=O)cc(-c5ccc(O)cc5)oc4c3)O[C@H](CO[C@@H]3O[C@H](CO)[C@@H](O)[C@H](O)[C@H]3O)[C@@H](O)[C@@H]2O)[C@H](O)[C@H](O)[C@H]1O` [Apigenin-7-O-(2G-rhamnosyl)gentiobioside]: the “229E Inhibition rate” value turned out to be 22.2%.

As for `C=C(C)[C@H](C)c1cc(/C=C/C(=O)c2ccc(O)cc2)c(OC)cc1O` [Licochalcone E], the “229E Inhibition rate” value came out at 61.6%.

Regarding `CC(C)=CCC/C(C)=C/C=O` [Citral], the “229E Inhibition rate” value was 47.4%.

As for `CC(=O)OC[C@H]1O[C@@H](O[C@@H]2[C@@H](O)[C@H](O[C@@H]3[C@H](O)C(C)(C)C[C@H]4C5=CC[C@@H]6[C@@]7(C)CC[C@H](O[C@@H]8O[C@H](C(=O)O)[C@@H](O)[C@H](O)[C@H]8O[C@@H]8O[C@H](CO)[C@H](O)[C@H](O)[C@H]8O[C@@H]8O[C@H](CO)[C@@H](O)[C@H](O)[C@H]8O)[C@](C)(CO)[C@@H]7CC[C@@]6(C)[C@]5(C)CC[C@@]34C)OC[C@@H]2O)[C@H](OC(C)=O)[C@@H](OC(C)=O)[C@@H]1OC(C)=O` [Soyasaponin Ab], the “229E Inhibition rate” value turned out to be 46.7%.

For the molecule `O=C(/C=C/c1ccc(O)c(O)c1)O[C@@H](C(=O)O)[C@@H](OC(=O)/C=C/c1ccc(O)c(O)c1)C(=O)O` [Chicoric acid], where the note is “229E Inhibition rate, 24 h”, the “229E Inhibition rate” value is 8%.

Take `CN1CCC=C(C(=O)O)C1` [Arecaidine]: the “229E Inhibition rate” value (229E Inhibition rate, 24 h) is 7.9%.

`O=c1ccc2cc(O)ccc2o1` [6-Hydroxycoumarin]: the “229E Inhibition rate” value stood at 10.6%.

In the case of `O=c1ccc2cc(O)c(O)cc2o1` [Esculetin], the “229E Inhibition rate” value was determined as 35.1%.

Turning to `Cc1ccc(C(=O)O)cc1C` [3,4-Dimethylbenzoic acid], the “229E Inhibition rate” value turned out to be 23.9%.

For the molecule `COc1cc(-c2coc3cc4c(c(O)c3c2=O)OCO4)cc(O)c1OC` [Dichotomitin], the “229E Inhibition rate” value is 53.3%.

For `C[C@@H]1O[C@@H](O[C@H]2[C@H](O[C@H]3CC[C@@]4(C)[C@@H](CC[C@]5(C)[C@@H]4CC=C4[C@@H]6CC(C)(C)CC[C@]6(C(=O)O[C@@H]6O[C@H](CO[C@@H]7O[C@H](CO)[C@@H](O)[C@H](O)[C@H]7O)[C@@H](O)[C@H](O)[C@H]6O)CC[C@]45C)[C@]3(C)CO)OC[C@H](O)[C@@H]2O)[C@H](O)[C@H](O)[C@H]1O` [Dipsacoside B], the “229E Inhibition rate” value stood at 11.1%.

Take `COc1cc(O)c2c(=O)cc(-c3ccc(OC)c(-c4c(O)cc(O)c5c(=O)cc(-c6ccc(O)cc6)oc45)c3)oc2c1` [Ginkgetin]: the “229E Inhibition rate” value is recorded as 64.4%.

`CO[C@@H]1[C@H](O)[C@@H](CO)O[C@H]1n1ccc(=O)[nH]c1=O` [2′-O-Methyluridine]: the “229E Inhibition rate” value amounted to 20.9%.

With `COc1c(/C=C/C(=O)c2ccc(O)cc2)ccc(O)c1O` [Licochalcone B], the “229E Inhibition rate” value turned out to be 25.4%.

With `c1cc2c(cc1O[C@H]1OC[C@H]3[C@@H]1CO[C@@H]3c1ccc3c(c1)OCO3)OCO2` [Sesamolin], the “229E Inhibition rate” value is on record as 62.2%.

Take `Cc1cc(O[C@@H]2O[C@H](CO)[C@@H](O)[C@H](O)[C@H]2O)c2c(c1)C(=O)c1cccc(O)c1C2=O` [Chrysophanein]: the “229E Inhibition rate” value turned out to be 51.1%.

For the molecule `COc1cc(O)ccc1/C=C/C(=O)c1ccc(O)cc1` [Echinatin], the “229E Inhibition rate” value stood at 0%.

Consider `COc1ccc(-c2oc3c(CCC(C)(C)O)c(O)cc(O)c3c(=O)c2O)cc1` [Wushanicaritin], for which the “229E Inhibition rate” value amounted to 51.4%.

For the molecule `O=c1cc(-c2ccccc2)c2cc(O)c(O)cc2o1` [Nordalbergin], the “229E Inhibition rate” value was determined as 17.6%.

As to `CC1NC(=O)CNC1=O` (centres unmarked) [Cyclo(Ala-Gly)], the “229E Inhibition rate” value stood at 39.9%.

With `CC(C)(O)[C@@H]1CC[C@](C)([C@H]2[C@@H](O)C[C@@]3(C)[C@@H]4C[C@H](O)[C@H]5C(C)(C)[C@@H](O)CC[C@@]56C[C@@]46CC[C@]23C)O1` [Cycloastragenol], the “229E Inhibition rate” value was 8.6%.

`O=C1C=CCO1` [2(5H)-Furanone]: the “229E Inhibition rate” value was found to be 8.7%.

As to `CC(=O)c1ccc(O)c(O)c1` [3',4'-Dihydroxyacetophenone], the “229E Inhibition rate” value is 12.4%.

With `CC(=O)OCCC(C)CCC=C(C)C` (centres unmarked) [Citronellyl acetate], the “229E Inhibition rate” value stood at 16.2%.

Consider `O=Cc1cccs1` [2-Thiophenecarboxaldehyde], for which the “229E Inhibition rate” value came to 6.5%.

As for `Cc1cc(O)c2c(c1)C(=O)c1cccc(O[C@@H]3O[C@H](CO)[C@@H](O)[C@H](O)[C@H]3O)c1C2=O` [Chrysophanol 8-O-glucoside], the “229E Inhibition rate” value is reported as 8.4%.

Regarding `CSCCC(NC(C)=O)C(=O)O` (racemic) [N-Acetyl-DL-methionine], the “229E Inhibition rate” value turned out to be 32.7%.

`C[C@H](CC[C@@H](O)C(C)(C)O)[C@H]1CC[C@@]2(C)[C@@H]3CC=C4[C@@H](CC[C@H](O[C@@H]5O[C@H](CO[C@@H]6O[C@H](CO)[C@@H](O)[C@H](O)[C@H]6O)[C@@H](O)[C@H](O)[C@H]5O)C4(C)C)[C@]3(C)[C@H](O)C[C@]12C` [Mogroside II-A2]: the “229E Inhibition rate” value was 10%.

Take `CCCCCCC[C@H](O)CC(=O)CCc1ccc(O)c(OC)c1` [8-Gingerol]: the “229E Inhibition rate” value is listed as 13.3%.
